Among all 69,000 compounds or so, about 950 (1.4%) showed an effect of 50% or more. For the sample, strong results were picked, then their nearest neighbours and some compounds at random.
These molecules were tested on Mycobacterium tuberculosis (assay: Cornell M. t heat shock assay; also: in the data most compounds retested in dose-response had high values).
Assay type: functional, organism-based
Parameters: dose or concentration left out as unconfirmed
`COCC(=O)N1CCn2c(COc3cccnc3)cnc2C1C.O=C(O)C(F)(F)F` (stereo unspecified) was tested, and the “Percent Effect” value was 5.093%. `Cc1cc(Nc2nc(C)cs2)nc(C2CCCCN2CCO)n1` (stereo unspecified) was tested, and the “Percent Effect” value was 103.2%. With `CC(=O)N1CCCC1c1cccc(Cc2ccccc2F)n1` (stereo unspecified) the “Percent Effect” value was -21.24%. For `Cc1ccc(CN(CCCN2CCOCC2)Cc2cnc(C)n2C)o1.O=C(O)CC(O)(CC(=O)O)C(=O)O`, the “Percent Effect” value was -5.16%. For `Cc1ccc(N2CC[C@H]3O[C@H](C(=O)N4CCCCO4)CC[C@H]32)nn1.O=C(O)C(F)(F)F`, the “Percent Effect” value was 36.81%. In the case of `COc1cccc(Nc2nc(N3CCCC3)nc3c2CNCC3)c1.Cl`, the “Percent Effect” value is reported as 69.1%. `Cl.Clc1cccc(N[C@H]2CCCN[C@H]2Cc2ccccc2)c1` was tested, and the “Percent Effect” value was 104.4%. `COCC(=O)NC1CC2(CCN(Cc3ccco3)CC2)c2ccccc21.O=C(O)C(F)(F)F` (stereo unspecified) was tested, and the “Percent Effect” value was -0.75%. With `c1ccc(CCN2CCCC2c2ccnc(Nc3ncccn3)n2)cc1` (stereo unspecified) the “Percent Effect” value was 91.35%. With `O=C(NC1CCCC1)[C@@H]1CN(Cc2nccs2)C[C@H]2OCC[C@H]21.O=C(O)C(F)(F)F.O=C(O)C(F)(F)F` the “Percent Effect” value was -17.32%. In the case of `Cc1ccc(OCc2occc2C(=O)N2C[C@@H]3[C@@H](CN(C)C)[C@@H]3C2)cc1`, the “Percent Effect” value is reported as -7.572%. In the case of `Nc1cc(N2CCCC(COc3ccc(F)cc3)C2)nc(N)n1` (stereo unspecified), the “Percent Effect” value is reported as 0.7864%. In the case of `Cc1ccc([C@]2(O)CC[C@H]3CN(Cc4cccc(Cl)c4Cl)C[C@H]32)nc1.O=C(O)CC(O)(CC(=O)O)C(=O)O`, the “Percent Effect” value is reported as 90.52%. `O=C1NCC2(CCCN(C(=O)CCn3cnc4ccccc43)CC2)O1` (stereo unspecified) was tested, and the “Percent Effect” value was -31.86%. With `CCn1nc(C)c(CN(C)S(=O)(=O)c2cnn(C)c2)c1C` the “Percent Effect” value was 0.2173%. With `CCS(=O)(=O)N1CC[C@H]2CO[C@H](CN(C)C)[C@H]2C1.O=C(O)C(F)(F)F` the “Percent Effect” value was -39.84%. For `Cc1nc(CN2CCC3(C2)CN(Cc2ccco2)C3)cs1`, the “Percent Effect” value was 18.48%. In the case of `CC(O)c1cccc(Nc2nc(NCCO)c3ccccc3n2)c1` (stereo unspecified), the “Percent Effect” value is reported as 10.04%. For `Cc1ncnc(N2CCCN(c3nc4ccccc4s3)CC2)c1C`, the “Percent Effect” value was 10.22%. For `Cl.Fc1cccc(F)c1Cn1c(C2CCNCC2)cc2cccnc21`, the “Percent Effect” value was -5.947%. With `O=C(c1cnc(-c2ccccn2)s1)N1CCCC(n2cccn2)C1` (stereo unspecified) the “Percent Effect” value was -7.844%. `Cc1cc(CN(C)CCN(C)c2ccccc2)no1` was tested, and the “Percent Effect” value was 0.1875%. In the case of `Fc1ccccc1CN(CCCn1ccnc1)CC1CCOC1.O=C(O)CC(O)(CC(=O)O)C(=O)O` (stereo unspecified), the “Percent Effect” value is reported as -23.62%. With `CC(C)CN1CC[C@@H]2[C@H](CC1)N(S(C)(=O)=O)CCS2(=O)=O.O=C(O)C(F)(F)F` the “Percent Effect” value was -8.964%. In the case of `Fc1ccc(F)c(CN2CCC(c3n[nH]c4ncccc34)CC2)c1.O=C(O)CC(O)(CC(=O)O)C(=O)O`, the “Percent Effect” value is reported as -14.52%. With `Cc1nc(C)n(CC2CCCN(CC(=O)Nc3nnc(C)s3)C2)n1` (stereo unspecified) the “Percent Effect” value was -28.96%. With `CC(C)CC(NC(=O)c1ccco1)c1nnc2ccccn12` (stereo unspecified) the “Percent Effect” value was 66.07%. In the case of `c1ccc(-c2nc(CN3CCn4c(nnc4C4CC4)C3)cs2)cc1`, the “Percent Effect” value is reported as 10.73%. In the case of `CS(=O)(=O)CCC(=O)Nc1cnn(-c2ccccc2Cl)c1`, the “Percent Effect” value is reported as -2.43%. With `COCCN1CCC2(COCCN(Cc3ccc4c(c3)OCO4)C2)C1.O=C(O)C(F)(F)F.O=C(O)C(F)(F)F` (stereo unspecified) the “Percent Effect” value was -9.9%. With `Cc1nnc(N2CCCC3(CN(Cc4cccnc4)CCO3)C2)o1.O=C(O)C(F)(F)F.O=C(O)C(F)(F)F.O=C(O)C(F)(F)F` (stereo unspecified) the “Percent Effect” value was -2.58%. `Cc1nc(CN(C)C2CCN(Cc3cccc4cccnc34)C2)no1` (stereo unspecified) was tested, and the “Percent Effect” value was 19.87%. In the case of `COCC(=O)N1CCN(CCn2cccn2)c2nc(C)ccc2C1.O=C(O)C(F)(F)F`, the “Percent Effect” value is reported as -7.36%. In the case of `CCN(CC)CC1CN(Cc2cccc(C#N)c2)Cc2nccn2C1.O=C(O)C(F)(F)F.O=C(O)C(F)(F)F` (stereo unspecified), the “Percent Effect” value is reported as -22.76%. For `CC(c1ccc(F)cc1)N1CCN(Cc2nccn2C)CC1` (stereo unspecified), the “Percent Effect” value was -10.33%. `Fc1ccc(-c2nc(CNCCn3cccn3)cs2)cc1` was tested, and the “Percent Effect” value was 66.63%. In the case of `c1cnnc(N2CCCC2CNc2nc3ccccc3o2)c1` (stereo unspecified), the “Percent Effect” value is reported as -7.44%. `CCn1ccnc1CNCC(c1ccc(C)s1)N1CCOCC1` (stereo unspecified) was tested, and the “Percent Effect” value was -18.67%. In the case of `CCOc1ccc2nc(CN3CCC(CN)C3)ccc2c1` (stereo unspecified), the “Percent Effect” value is reported as 106.9%. With `Cc1cccc(C(=O)N2CCn3cnc(COCC4CC4)c3C2)c1` the “Percent Effect” value was 29.98%. With `CCc1cc(N(C)Cc2ccno2)n2nc(C)c(C)c2n1` the “Percent Effect” value was 27.53%. For `CCn1nc(C)c2nc(C)nc(NCCCn3cccn3)c21`, the “Percent Effect” value was -3.879%. In the case of `Cn1ccnc1-c1nc(N2CCCCC2)ncc1-c1ccccc1F`, the “Percent Effect” value is reported as -0.09407%. For `Cc1ncc(CNCC(C)O)c2cc(C(=O)c3ccc(Br)cc3)oc12.Cl` (stereo unspecified), the “Percent Effect” value was 10.59%. In the case of `Cc1cccnc1NCCNc1cc(C(C)C)nc2ccnn12`, the “Percent Effect” value is reported as 97.5%. `CCCc1ccc(N2CCN(Cc3nc4ccccc4n3C)CC2)cc1` was tested, and the “Percent Effect” value was 103%. With `Cl.O=C(N[C@@H]1CN[C@H]2CCCO[C@H]21)c1cnccn1` the “Percent Effect” value was -42.37%. With `COCCN1CCc2c(cnc(-c3ccccc3)c2C(=O)O)C1.O=C(O)C(F)(F)F` the “Percent Effect” value was -9.252%. `c1ccc(OCc2ccncc2)c(CNC2CCc3ncnn3C2)c1` (stereo unspecified) was tested, and the “Percent Effect” value was 14.47%. In the case of `Cc1cc(N2CCCC(c3nccnc3N(C)C)C2)ncn1` (stereo unspecified), the “Percent Effect” value is reported as -16.62%. With `Cn1cc(CN2CCCC23CCN(C(=O)c2cccs2)CC3)cn1.O=C(O)C(F)(F)F` the “Percent Effect” value was -13.39%. With `Cc1cnc(Nc2cccc(C3CCCN3C(=O)CO)n2)s1` (stereo unspecified) the “Percent Effect” value was -6.272%. `Cc1ccc(-c2ccc(C3CNCCO3)nc2)cc1.Cl` (stereo unspecified) was tested, and the “Percent Effect” value was -12.85%. With `O=C(O)C(F)(F)F.O=C(c1cscn1)N1CCC2(CN(Cc3ccoc3)C2)C1` the “Percent Effect” value was -1.882%. In the case of `CC(C)N(C)Cc1cnc2n1CCN(Cc1cccc(F)c1)C2.O=C(O)C(F)(F)F.O=C(O)C(F)(F)F`, the “Percent Effect” value is reported as -5.438%. In the case of `COc1cc(COCC2CCN(Cc3ccccn3)CC2)cc(OC)c1.O=C(O)C(=O)O`, the “Percent Effect” value is reported as -10.83%. With `CN(Cc1coc(-c2ccccc2)n1)CC1CCCN1c1cccnn1` (stereo unspecified) the “Percent Effect” value was 7.112%. With `NC1(c2nc(-c3ccccc3)cc(=O)[nH]2)CCCCC1` the “Percent Effect” value was 0.6123%. With `Cc1ccc(N2N=C(C(N)=O)S(=O)(=O)c3cccnc32)cc1` the “Percent Effect” value was 105.6%. In the case of `CN(CC(=O)N(C)C1CCCCC1)Cc1nc2ccccc2c(=O)[nH]1`, the “Percent Effect” value is reported as 97.32%. In the case of `CCS(=O)(=O)N1CCOC2(CCCN(Cc3ccccn3)C2)C1.O=C(O)C(F)(F)F` (stereo unspecified), the “Percent Effect” value is reported as 2.925%. In the case of `O=C(O)C(F)(F)F.O=C(c1cccnc1)N1CCC2(CCN(C(=O)c3ccco3)CC2)C1`, the “Percent Effect” value is reported as 23.94%. For `Cc1nn(C)cc1CN1CCc2c(nc(-c3ccccn3)[nH]c2=O)C1`, the “Percent Effect” value was 2.88%. For `CC(C)(C)c1cn2c(n1)C(CNCc1ccccn1)CCC2` (stereo unspecified), the “Percent Effect” value was 70.45%. For `CCN1C(=O)CC(N(C)Cc2nc3ccccc3c(=O)[nH]2)C1=O` (stereo unspecified), the “Percent Effect” value was 16.93%. `CC1CCN(c2ncc(-c3ccccc3F)c(-c3nccn3C)n2)CC1` was tested, and the “Percent Effect” value was 17.54%. For `Cc1nn(C)c(C)c1C1CCCN1Cc1nc(N)c2ccccc2n1` (stereo unspecified), the “Percent Effect” value was -13.27%. `Cc1nc(C)c2c(n1)CCN(Cc1ccco1)CC2` was tested, and the “Percent Effect” value was 1.706%. `COCCC(=O)N1CCOCC2(CCN(Cc3cccs3)C2)C1.O=C(O)C(F)(F)F` (stereo unspecified) was tested, and the “Percent Effect” value was -16.95%. `O=C(O)C(F)(F)F.c1ccc(N2CCCC3(CCN(Cc4ccsc4)C3)C2)nc1` (stereo unspecified) was tested, and the “Percent Effect” value was -1.694%. For `COc1ccc(-c2nnc(SC(C)C(=O)NCC(C)C)[nH]2)c(OC)c1` (stereo unspecified), the “Percent Effect” value was 21.58%. `COc1cc(COCC2CCN(Cc3cccnc3)CC2)cc(OC)c1.O=C(O)C(=O)O` was tested, and the “Percent Effect” value was -22.42%. In the case of `NC1(c2nc(-c3cccs3)cc(=O)[nH]2)CCCC1`, the “Percent Effect” value is reported as -25.86%. With `Cc1cnn(CC(C)NCc2csc(-c3ncccn3)n2)c1` (stereo unspecified) the “Percent Effect” value was 10.59%. `CC(C)(O)CN1CCC(=O)N(Cc2ccco2)Cc2cc(F)ccc21` was tested, and the “Percent Effect” value was -9.768%. In the case of `CC(Cn1cccn1)NCc1ccc(Cl)s1` (stereo unspecified), the “Percent Effect” value is reported as -2.882%. `O=C(O)C(F)(F)F.O=C(O)C(F)(F)F.O=C(c1ccco1)N1C[C@@H]2OCCN(CCN3CCCC3)[C@@H]2C1` was tested, and the “Percent Effect” value was -4.474%. With `COc1ncc(NCc2ccsc2)cc1C(N)=O` the “Percent Effect” value was -17.59%. In the case of `O=C(NCCc1cccs1)[C@H]1CO[C@H]2CCNC[C@H]2C1.O=C(O)C(F)(F)F`, the “Percent Effect” value is reported as 0.5431%. With `COCCn1cncc1CN1CCCC(C)(c2ccccc2)C1` (stereo unspecified) the “Percent Effect” value was 52.06%. For `CNC(=O)CC1CCN(Cc2nc(-c3ccc(SC)cc3)oc2C)CC1`, the “Percent Effect” value was 1.977%. In the case of `Cc1ccc(C(C)N(C)CCS(=O)(=O)CCC(N)=O)cc1` (stereo unspecified), the “Percent Effect” value is reported as 68.62%. With `CNc1nc(C)cc(NCc2cc(C)cc3c(C)c(C)[nH]c23)n1` the “Percent Effect” value was 64.43%. `CC(C)N1CCc2c(C(=O)N3CCOCC3)nn(C)c2C1.O=C(O)C(F)(F)F` was tested, and the “Percent Effect” value was 1.567%. For `O=C1CCNc2ncc(-c3ccccc3Cl)cc2CN1C1CC1`, the “Percent Effect” value was 39.75%. `CCC(=O)Nc1cccc(OCC(=O)N[C@@H]2C[C@H]3CC[C@@H]2C3)c1` was tested, and the “Percent Effect” value was -8.125%. For `CCS(=O)(=O)CCNc1nc(C2CCCC2)nc2c1cnn2C`, the “Percent Effect” value was -23.34%. For `CN(C)[C@@H]1CCN(C(=O)Cc2cccs2)[C@H]1Cc1ccncc1.O=C(O)C(F)(F)F.O=C(O)C(F)(F)F`, the “Percent Effect” value was -5.714%. With `OCc1ccc(CN(CCCn2ccnc2)Cc2cccnc2)o1` the “Percent Effect” value was 13%. `CCS(=O)(=O)NCC(=O)N1CC2(CCCC2)c2c(F)cccc21` was tested, and the “Percent Effect” value was 17.06%. With `COCCO[C@@H]1CCN(C(=O)c2ccc(C)o2)[C@@H]1Cc1cccnc1.O=C(O)C(F)(F)F` the “Percent Effect” value was 104.5%.
